Bioassay records (PubChem BioAssay)
HCV inh: inhibitors of hepatitis C virus infection; Huh7.5.1 HCVcc-Cre infection, luciferase reporter, 44 h; Potency, µM (titrated, usually from 41.8 µM), without a hit: at the highest dose activity change, negative = inhibition, actives largely listed as inhibitors; 340,000 tested, 3.4% active; AID 651820; active means well fitted inhibition curve with a large enough effect; inconclusive means small, poorly fitted or top-dose-only effect, or another doubt; inactive means no such curve, though single readings can be large or run the other way; further: potency means the concentration at half of the fitted maximal effect
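Seed cells (1,000/well) for 4 h; treat with compound and infect with HCVcc-Cre, moi about 0.5. Incubate 44 h, then detect luciferase activity.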
HCMV antiviral: blocks human cytomegalovirus replication; HFF cells, HCMV-luciferase reporter, 72 h; active compounds read low; 410,000 tested, 4.5% active; AID 1259415; activity change, negative = inhibition, % at 57.5 µM; in the data active means activity change below about -60%; inconclusive means no clear call, values can overlap the other calls; inactive means above about -39%
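Screen run at 2 compound doses on HFFs infected with reporter HCMV, MOI 1 PFU/cell. Luciferase activity from cell lysates at 72 h post infection gave inhibition relative to buffer-only and Salinomycin wells.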
VACV mCherry inh: vaccinia inhibition (mCherry reporter); Vaccinia virus mCherry reporter infection, fluorescence; Potency, µM (series often up to 36.5 µM), for the others: at the top dose activity change, negative = inhibition, most hits filed as inhibitors; 310,000 tested, 0.63% active; calls by dose curve; tested in A549 cells; further: potency means the concentration at half of the fitted maximal effect; nearly all actives have a fitted effect of over 35% in size
VACV Venus inh: vaccinia inhibition (Venus reporter); Vaccinia virus Venus reporter expression, fluorescence; AID 720580; Potency, µM (doses to about 36.5 µM), for the others: at the highest dose activity change, negative = inhibition, most hits filed as inhibitors; 330,000 tested, 0.46% active; calls by dose curve; tested in A549 cells; further: potency means the concentration at half of the fitted maximal effect; nearly all actives have a fitted effect of over 30% in size
Marburg entry inh: Marburg virus entry inhibition; Marburg virus pseudotyped entry inhibition, cell reporter; Potency, µM (doses to about 37.8 µM), for the others: at the highest dose activity change, negative = inhibition, most hits filed as inhibitors; 300,000 tested, 1.8% active; calls by dose curve; tested in HEK293 cells; further: potency means the concentration at half of the fitted maximal effect
Lassa entry inh: inhibitors of Lassa virus binding or cell entry; 300,000 tested, 1.2% active; Potency, µM (top dose mostly 37.9 µM), for the others: at the top dose activity change, negative = inhibition, most hits filed as inhibitors; Lassa virus pseudotype entry inhibition, cell reporter; calls by dose curve; tested in HEK293 cells; further: potency means the concentration at half of the fitted maximal effect; nearly all actives have a fitted effect of over 50% in size
* hit, by the source's call; i = inactive; ? = inconclusive; · = no result shown; [ ] = dose if it differs, or a comment. Shown are actives, neighbours in structure and some others; about 7.8% of the full set was active somewhere. On the % scale 0 is the no-effect control and ±100 the full control effect.

SMILES	HCV inh	HCMV antiviral	VACV mCherry inh	VACV Venus inh	Marburg entry inh	Lassa entry inh
CCc1ccc(C(=O)NC2=NC(c3cc(OC)ccc3OC)CC(=O)N2)cc1 (stereo not drawn)	·	-8.6	-20.3%	-15.8%	20.5%[46.1 µM]	-13.0%[46.1 µM]
CCCS(=O)(=O)NCCc1cc2c(OC)ccc(OC)c2[nH]c1=O	-4.2%	-77.2*	-19.0%	-11.8%	23.1%	7.5%
CC1(C)N=C(N)N=C(N)N1c1ccc(OCCCOc2ccccc2)c(Cl)c1	?	-100.2*	?	?	·	·
OCC1(Cc2ccccc2)CCN(Cc2cnc(-c3cccc4ccccc34)nc2)CC1	-24.6%	13.4	i	-16.9%	?	13.6%[46.1 µM]
COc1cc(/C=N/N2C(=O)CSC2=S)cc(Br)c1O	-7.9%	-9.3	318.5%	i	-11.5%	15.8µM*
Cc1cn2c(=O)cc(COC(=O)c3ccc(NC(=O)COc4ccc(C)c(C)c4)cc3)nc2s1	·	-1.4	-10.3%	-8.0%	·	4.9%[46.1 µM]
Cc1nc2c(sc3nc(N4CCOCC4)c4c(c32)CC(C)(C)OC4)c(-c2ccc(Cl)cc2)c1C(=O)O	12.6µM*	-25.6	·	·	·	·
COc1ccc(OC)c2[nH]c(=O)c(CCNC(=O)c3ccc(S(=O)(=O)N4CCCC4)cc3)cc12	11.2µM*	-6.5	-5.6%	-11.7%	?	-22.6%
CCCC(C)C1(CC)C(=O)NC(=Nc2ccccc2OC)NC1=O (stereo not drawn)	-1.6%	3.9	·	·	-3.2%	-10.4%
COc1ccc(OC)c(/C=C/c2cc3ccccc3cn2)c1	·	·	?	-40.8%	·	·
CC(C(Sc1ccccc1N)c1ccccc1)[N+](=O)[O-] (stereo not drawn)	7.3%	-66.8*	·	·	·	·
O=C(Nc1nonc1-c1ccc(Br)cc1)c1ccco1	·	-19.1	-3.5%	3.2%	1.0%[46.1 µM]	-5.3%[46.1 µM]
CC(=O)c1ccc(NC(=O)CCC(=O)N2CC(C)Oc3ccc(C)cc32)cc1 (stereo not drawn)	10µM*	-20.3	-11.9%	-9.3%	6.8%[46.1 µM]	?
Cc1cc(Cl)ccc1NC(=O)CN1CCCC1	-13.0%	6.2	i	-11.4%	-4.9%[46.1 µM]	?
Cc1cc(NC(=O)c2cc(-c3ccccc3C)nc3ccccc23)no1	-6.2%	-74.4*	-10.1%	-5.0%	-27.6%	-20.9%
CCOC(=O)c1c(NC(=O)CSc2cn(CCNC(=O)c3c(F)cccc3F)c3ccccc23)sc2c1CCCC2	·	-4.9	1.6%	-10.3%	-3.1%[46.1 µM]	-21.9%[46.1 µM]
COC(=O)C1[C@H]2SC(C)(C)C(C(=O)OC)N2C(=O)N1Cc1ccccc1 (stereo partly drawn)	·	·	-1.0%	-10.5%	·	·
COc1ccc(C(=O)COC(=O)c2cc(-c3cccs3)nc3ccccc23)cc1	·	11.1	-9.6%	-2.5%	1.5%[46.1 µM]	11.2µM*
CCN(CC)CCNC(=O)c1cc2c(=O)[nH]c3ccc(C)cc3c2s1	·	2.9	-20.2%	-18.0%	8.1%[46.1 µM]	17.3%[46.1 µM]
O=c1[nH]c2ccccc2n1C1CCN(C(c2ccccc2OC(F)(F)F)c2nnnn2-c2ccc3c(c2)OCCO3)CC1 (stereo not drawn)	·	-106.2*	?	?	·	·
COc1ccc(N(Cc2cc(=O)[nH]c3ccccc23)C(=O)CCl)cc1	?	-101.2*	-19.1%	-27.3%	?	?
CC1CCN(CCCOc2ccc(Cl)cc2Br)CC1	-13.2%	-6.6	-8.0%	-15.7%	?	-14.7%[46.1 µM]
COc1ccccc1C1CN(Cc2cn(C)nc2C)Cc2ccccc2O1 (stereo not drawn)	·	·	-9.9%	-2.1%	·	·
CCOC(=O)[C@]12CCC=C1N(Cc1ccco1)C(=O)[C@H](CC(=O)NCc1ccc(OC)c(OC)c1)C2	·	4.9	36.9%	-4.5%	·	·
Cn1nc(C(F)(F)F)c2cc(C(=O)Nc3ccc(F)cc3)sc21	?	-18.3	-0.3%	-1.8%	-21.5%[46.1 µM]	-2.1%
SMILES	HCV inh	HCMV antiviral	VACV mCherry inh	VACV Venus inh	Marburg entry inh	Lassa entry inh
NC(=O)Nc1ccc(/C=C2\C=Cc3ccccc32)cc1	·	·	-19.9%	-28.7%	·	·
CC1(C)Cc2c(c(N3CCOCC3)nc3snc(N)c23)CO1	?	-102.4*	-18.5%	-9.1%	-22.9%	-13.5%
COc1ccccc1CNC(=O)COC(=O)Cc1c(Cl)cccc1Cl	-7.3%	-32.3	·	·	·	·
O=C(COC(=O)c1n[nH]c2ccccc12)Nc1cccc(S(=O)(=O)N2CCOCC2)c1	-18.1%	-22.1	-24.3%	-17.5%	-12.6%[46.1 µM]	7.6%
C[C@H](CO)N1C[C@H](C)[C@@H](CN(C)C(=O)Nc2ccnc(N3CCOCC3)c2)OCc2cn(nn2)CCCC1=O	·	2.6	·	·	·	·
O=C(COC(=O)Cc1c(Cl)cccc1Cl)NCc1ccccc1	·	-67.9*	?	-19.7%	·	·
Cc1[nH]n(-c2ccccc2)c(=O)c1/C=N/NC(=O)c1ccccc1F	?	-93.5*	·	·	·	·
Fc1cccc(COc2ccccc2CNc2ccccc2)c1	?	-10.0	i	-13.7%	?	1.0%
COc1cc(NC(=O)CN2c3cccc4cccc(c34)S2(=O)=O)cc(OC)c1OC	11.2µM*	-25.3	?	?	?	-3.1%
COc1ccc(-n2nnnc2C(c2ccccc2)N2CCC(n3c(=O)[nH]c4ccccc43)CC2)cc1 (stereo not drawn)	·	-17.6	-6.9%	-29.0%	·	·
CCC1CCCCN1C(=O)CCCOc1ccccc1 (stereo not drawn)	-0.1%	-18.7	-13.4%	-7.8%	24.9%	?
Cc1cc(Cl)c(OCCOCCN2CCN(C)CC2)c(Br)c1	?	3.0	i	-11.0%	?	-28.6%[46.1 µM]
CCN(CCCNC(=O)c1cc2c(=O)[nH]c3ccc(C)cc3c2s1)Cc1ccccc1	·	-106.1*	?	?	11.2µM*	?
O=C(COc1ccccc1)Nc1ccc(OCc2cc(=O)n3ccsc3n2)cc1	·	4.3	-1.0%	4.0%	9.3%[46.1 µM]	-9.6%[46.1 µM]
O=C(c1cc2ccc3cccnc3c2[nH]1)N1CCN(c2cccc(Cl)c2)CC1	·	-23.8	-2.3%	2.6%	·	5.1%[46.1 µM]
CN1CCN(CCCOc2ccc(-c3ccccc3)cc2)CC1	2.82µM*	31.3	-6.6%	-19.0%	?	?
CC1=C(C)/C(=N\OS(=O)(=O)c2ccc(C)cc2)C=CC1=O	?	-85.6*	-7.8%	-14.6%	1.41µM*	6.31µM*
O=c1c2cc(Br)ccc2[nH]c(=S)n1Cc1ccccc1	-25.1%	-62.8*	i	-12.8%	-2.1%[46.1 µM]	?
